Assay results as given in PubChem BioAssay (NCI).
Compounds without any hit were thinned out: in the full panel of roughly 83,000, 20% have a hit.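 Testing used 96-well plates and a 48-hour single-concentration exposure. Example: -40 means 40% of the starting cells died.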 The source made the active and inactive calls. How the source made its calls: active means growth percent below 10; inactive means the rest.

What was measured:
Assay in all cases: NCI-60 one-dose screen, 48 h (100 = growth as untreated, 0 = no growth, -100 = all killed)
Conditions in all cases: 10 µM
[1] = tested on: HCT-15 colon
[2] = tested on: HT29 colon
[3] = tested on: SNB-75 CNS
[4] = tested on: SNB-19 CNS
[5] = tested on: U251 CNS
[6] = tested on: PC-3 prostate
[7] = tested on: SK-MEL-5 melanoma
[8] = tested on: UACC-62 melanoma
[9] = tested on: LOX IMVI melanoma
[10] = tested on: SK-MEL-28 melanoma
[11] = tested on: SK-MEL-2 melanoma
[12] = tested on: SN12C renal
[13] = tested on: UO-31 renal
[14] = tested on: TK-10 renal
[15] = tested on: ACHN renal
[16] = tested on: CAKI-1 renal
[17] = tested on: A498 renal
[18] = tested on: CCRF-CEM leukemia
[19] = tested on: MOLT-4 leukemia

Measured: growth

COc1ccc(S(=O)(=O)Nc2ccc(OCc3nnc(-c4ccc(Cl)cc4)o3)c(F)c2)cc1
inactive: [1] 65.5% | [2] 83.7% | [3] 67.1% | [4] 65.8% | [5] 68.4% | [6] 52.3% | [7] 15.7% | [8] 42.4% | [9] 52.7% | [10] 83.8% | [11] 40.6% | [12] 68.1% | [13] 51.3% | [14] 57.6% | [15] 56.6% | [16] 54.6% | [17] 47% | [18] 54.5% | [19] 36%

CCOC(=O)CNC(=O)Nc1ccc(Oc2ccc(NC(=O)NCC(=O)OCC)cc2)cc1
inactive: [1] 99.2% | [2] 107% | [3] 74.4% | [4] 104% | [5] 93.8% | [6] 86.9% | [7] 97.1% | [8] 92.4% | [9] 91.9% | [10] 91% | [11] 115% | [12] 94.7% | [13] 83.2% | [14] 114% | [15] 102% | [16] 95.1% | [17] 95.7% | [18] 89.4% | [19] 107%

COc1cc(C2C(C#N)=C(c3c[nH]c4ccccc34)Nc3nc(N)[nH]c(=O)c32)cc(OC)c1OC (stereo not given)
inactive: [1] 105% | [2] 107% | [3] 80% | [4] 66.5% | [5] 73.6% | [6] 62.8% | [7] 67.4% | [8] 84.2% | [9] 52% | [10] 56.2% | [11] 93.8% | [12] 90.9% | [13] 79.3% | [14] 123% | [15] 95% | [16] 95.2% | [17] 89.9% | [18] 53.5% | [19] 98.2%

Nc1c(C(=O)NC2CCCCC2)sc2nc3c(cc12)C(=O)CCC3
inactive: [1] 85.8% | [2] 110% | [3] 95% | [4] 97.2% | [5] 93.6% | [6] 92.4% | [7] 95% | [8] 91% | [9] 103% | [10] 94.8% | [11] 97.2% | [12] 93.3% | [13] 94.6% | [14] 140% | [15] 107% | [16] 90.3% | [17] 88.6% | [18] 98.8% | [19] 90.2%

c1ccc(COCC[P+](c2ccccc2)(c2ccccc2)c2ccccc2)cc1
inactive: [1] 71.9% | [10] 14.6% | [13] 46.9% | [15] 45.2% | [16] 59.9%
active: [2] 1.21% | [3] -5.5% | [4] 9.79% | [5] 5.43% | [6] -4.87% | [7] -72% | [8] 2.32% | [9] -32.2% | [11] -14.8% | [12] 5.38% | [14] 8.09% | [17] -2.41% | [18] 2.79% | [19] -10.1%

COc1cc(C2C=C(c3ccc(Cl)cc3)N=C3SC(C)=CN32)cc(OC)c1OC (stereo not given)
inactive: [1] 84.7% | [2] 79.1% | [3] 81.8% | [4] 91.5% | [5] 85.1% | [6] 89.2% | [7] 91.9% | [8] 85.5% | [9] 96.8% | [10] 105% | [11] 102% | [12] 90.6% | [13] 79.3% | [14] 71% | [15] 105% | [16] 88.7% | [17] 86.1% | [18] 89.2% | [19] 80.2%

O=C(CCCC(=O)N/N=C/c1cc(Cl)ccc1O)N/N=C\c1cc(Cl)ccc1O
inactive: [1] 28.1% | [2] 55.4% | [3] 58.9% | [4] 48.1% | [5] 21% | [6] 24% | [10] 35.8% | [11] 51.7% | [12] 35.3% | [14] 32.3% | [15] 23.1% | [17] 63.5%
active: [7] -1.89% | [8] -16.9% | [9] 7.26% | [13] 5.41% | [16] -1.73% | [18] -0.225% | [19] -12.9%

COc1ccc(OC)c([N+](=O)[O-])c1C=O
active: [13] -43.3%
inactive: [1] 104% | [2] 55.6% | [3] 85.8% | [4] 101% | [5] 105% | [6] 92.9% | [7] 96.1% | [8] 100% | [9] 83.4% | [10] 103% | [11] 136% | [12] 101% | [14] 154% | [15] 92.5% | [16] 72.2% | [17] 59.2% | [18] 41.4% | [19] 66.8%

COc1ccc(CSc2nc3cc(OC)c(OC)cc3c(=O)n2-c2ccc(OC)cc2OC)cc1
inactive: [1] 80.6% | [2] 88% | [3] 90.3% | [4] 79.6% | [5] 85.9% | [6] 55.6% | [7] 80.5% | [8] 80.2% | [9] 83.4% | [10] 102% | [11] 91.5% | [12] 90.1% | [13] 55.4% | [14] 108% | [15] 94% | [16] 68.7% | [17] 58.6% | [18] 92.7% | [19] 79.4%

N#Cc1cnc2ccc(NCc3cnc[nH]3)cc2c1Nc1ccc(F)c(Cl)c1
inactive: [1] 88.4% | [2] 82% | [3] 86.4% | [4] 76.8% | [5] 58.8% | [6] 70.1% | [7] 87.5% | [8] 83% | [9] 58.2% | [10] 98% | [11] 32.5% | [12] 46.5% | [13] 51.5% | [14] 11.8% | [15] 24.6% | [16] 43.6% | [17] 52.4% | [18] 71.3% | [19] 79.6%

COc1ccc(C(=O)/C=C/c2cc(-c3ccc4c(c3)OCO4)n[nH]2)cc1OC
inactive: [1] 52.1% | [2] 36.4% | [3] 60.3% | [4] 47.1% | [5] 31.8% | [6] 48.4% | [7] 81.7% | [8] 88.9% | [9] 47.5% | [10] 103% | [11] 84.4% | [12] 60.3% | [13] 44.4% | [14] 62.8% | [15] 76.3% | [16] 38.1% | [17] 41.9% | [18] 21.6%
active: [19] -9.67%

COc1cc(CSc2nc3ccc(C)cc3c(=O)n2Cc2ccccc2)cc(OC)c1OC
active: [3] -4.08% | [11] 1.08% | [17] 7.01%
inactive: [1] 29.2% | [2] 10.5% | [4] 58.1% | [5] 33.1% | [6] 45.9% | [7] 17.8% | [8] 21.4% | [9] 39.8% | [10] 52% | [12] 40% | [13] 32.1% | [14] 52.7% | [15] 46.7% | [16] 28.8% | [18] 23.6% | [19] 30.8%

Cn1c([N+](=O)[O-])cnc1/C=C1\Oc2ccc(Br)cc2C1=O
active: [1] -40.8% | [2] -31.4% | [3] 8.51% | [4] 1.52% | [5] -29.6% | [6] -24.7% | [7] -89.2% | [8] -73.7% | [9] -52.3% | [10] -13.7% | [11] -49% | [12] -2.34% | [13] -38.4% | [14] -33.3% | [15] -41.6% | [16] -21.6% | [17] -29.7% | [18] 5.39% | [19] -14.1%

CC1(CO)CCCC12OCCO2 (stereo not given)
inactive: [1] 101% | [2] 98.6% | [3] 97.2% | [4] 105% | [5] 102% | [6] 103% | [7] 100% | [8] 100% | [9] 104% | [10] 108% | [11] 95.2% | [12] 100% | [13] 93.7% | [14] 107% | [15] 102% | [16] 101% | [17] 94.1% | [18] 97.3% | [19] 107%

COc1cc(CSc2nc3ccc(C)cc3c(=O)n2-c2ccccc2)cc(OC)c1OC
inactive: [1] 30.1% | [2] 14.3% | [4] 57.2% | [5] 38.5% | [6] 49.1% | [7] 20% | [8] 20.8% | [9] 36% | [10] 52% | [11] 14.7% | [12] 37% | [13] 24.1% | [14] 61.7% | [15] 44.7% | [16] 27.6% | [17] 16% | [18] 15.8% | [19] 21.8%
active: [3] -7.55%
